Holding throughout (parameters): scale not given: direction of the effect not stated beside the values
In assay [1] the target is Protein translocase subunit SecA (Escherichia coli (strain K12)) (UniProt P10408). Kind of assay: Assay to Identify E. coli SecA ATPase Inhibitors. The class given is functional. To be noted: 30 µM.
The target in assay [2] is T1, Ubiquitin-activating enzyme e1, putative (Leishmania donovani (strain BPK282A1)) (UniProt E9BSI1).
T1 sequence (whole entry): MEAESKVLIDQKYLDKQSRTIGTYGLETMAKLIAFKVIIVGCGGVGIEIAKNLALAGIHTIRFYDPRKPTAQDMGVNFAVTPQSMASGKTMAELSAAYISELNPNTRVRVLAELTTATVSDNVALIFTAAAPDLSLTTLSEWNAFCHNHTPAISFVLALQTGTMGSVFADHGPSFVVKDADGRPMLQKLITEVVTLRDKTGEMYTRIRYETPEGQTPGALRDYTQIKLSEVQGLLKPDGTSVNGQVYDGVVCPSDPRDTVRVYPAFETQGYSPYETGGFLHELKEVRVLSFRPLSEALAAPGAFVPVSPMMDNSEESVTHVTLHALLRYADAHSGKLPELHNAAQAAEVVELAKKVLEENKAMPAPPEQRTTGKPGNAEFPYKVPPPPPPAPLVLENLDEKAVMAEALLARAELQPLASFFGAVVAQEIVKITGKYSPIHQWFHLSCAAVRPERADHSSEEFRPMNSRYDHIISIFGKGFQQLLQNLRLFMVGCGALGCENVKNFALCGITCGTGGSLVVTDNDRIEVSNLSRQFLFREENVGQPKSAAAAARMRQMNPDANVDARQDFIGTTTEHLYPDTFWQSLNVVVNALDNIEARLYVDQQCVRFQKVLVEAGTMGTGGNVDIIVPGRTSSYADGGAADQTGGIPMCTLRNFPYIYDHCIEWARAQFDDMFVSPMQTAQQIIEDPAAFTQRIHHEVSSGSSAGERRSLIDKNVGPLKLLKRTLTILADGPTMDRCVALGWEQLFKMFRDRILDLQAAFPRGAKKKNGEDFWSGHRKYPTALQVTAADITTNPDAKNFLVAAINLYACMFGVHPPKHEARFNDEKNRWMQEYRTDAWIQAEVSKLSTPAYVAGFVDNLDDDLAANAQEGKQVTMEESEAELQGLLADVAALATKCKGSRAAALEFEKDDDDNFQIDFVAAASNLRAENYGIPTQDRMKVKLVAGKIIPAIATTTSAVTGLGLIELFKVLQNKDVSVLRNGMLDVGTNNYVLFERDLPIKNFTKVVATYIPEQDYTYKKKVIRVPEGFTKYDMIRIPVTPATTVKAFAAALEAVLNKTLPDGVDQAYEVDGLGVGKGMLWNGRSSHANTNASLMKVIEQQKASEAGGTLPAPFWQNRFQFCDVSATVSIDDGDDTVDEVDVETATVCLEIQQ
Put plainly: Leishmania donovani Ubiquitin Activating Enzyme (LdE1). The class given is functional. To be noted: 30 µM.

Assay [3] addresses AMP-activated protein kinase, AMPK (Homo sapiens) (UniProt P54646+O43741+P54619+Q9UGJ0+Q9Y478+Q13131+Q9UGI9). Put plainly: AMP-dependent Kinase enzyme assay. An in vitro enzyme assay that detects ADP turnover that is directly proportional to AMPK activity. This uses naive AMPK that is activated during the assay with MK-8722. The class given is functional. As to conditions: 30 µM.

Assay [4] deals with Sialic acid-binding Ig-like lectin 9 (Homo sapiens) (UniProt Q9Y336). Put plainly: Hs-Siglec9 ALPHAscreen SOP 20170721. As to conditions: 10 µM. On the technique in general: In Alpha technology, singlet oxygen from a donor bead excites a nearby acceptor bead.
The next assay concerns Trypanosoma cruzi. Put plainly: Trypanosoma cruzi phosphomannomutase and mannose-1-phosphate guanylyltransferase assay. As to conditions: 10 µM. In kind it is functional.
The target in assay [5] is T2, Arginase-2, mitochondrial (Homo sapiens) (UniProt P78540).
T2 sequence (whole entry): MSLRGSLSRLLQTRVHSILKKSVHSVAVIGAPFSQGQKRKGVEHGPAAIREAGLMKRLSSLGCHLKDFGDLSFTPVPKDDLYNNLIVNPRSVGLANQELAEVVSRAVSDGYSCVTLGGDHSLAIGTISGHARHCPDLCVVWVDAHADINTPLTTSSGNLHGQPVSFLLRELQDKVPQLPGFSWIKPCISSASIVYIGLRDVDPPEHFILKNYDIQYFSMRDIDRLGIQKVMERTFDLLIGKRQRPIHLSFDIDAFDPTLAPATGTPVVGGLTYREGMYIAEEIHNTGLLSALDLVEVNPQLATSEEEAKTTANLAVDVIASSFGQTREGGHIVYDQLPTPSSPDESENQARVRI
Put plainly: in vitro enzyme assay to detect the production of urea directly proportional to the activity of Arginase II. Note: in the data most compounds retested in dose-response had high values. In kind it is functional. As to conditions: 33.3 µM.

The target of assay [6] is T3, Proteasome subunit beta (Trypanosoma cruzi) (UniProt O96673).
T3 sequence (whole entry): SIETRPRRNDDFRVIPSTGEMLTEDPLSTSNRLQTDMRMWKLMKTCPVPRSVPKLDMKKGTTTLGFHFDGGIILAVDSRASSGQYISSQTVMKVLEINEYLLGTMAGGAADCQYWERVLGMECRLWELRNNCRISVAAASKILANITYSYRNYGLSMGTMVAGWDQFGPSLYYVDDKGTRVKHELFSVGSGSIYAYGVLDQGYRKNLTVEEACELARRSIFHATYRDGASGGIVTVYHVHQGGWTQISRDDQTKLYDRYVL
Put plainly: Trypanosoma cruzi proteasome chymotrypsin-like activity (TcProtChymo) assay. Note: in the data most compounds retested in dose-response had high values. As to conditions: 9.37 µM. The class given is functional.

The species entered for the next assay is Homo sapiens. Put plainly: To identify inhibition of the IFN signalling (Jak-Stat) pathway via expression of an eGFP reporter gene under the control of an IFN-stimulated response element (ISRE) containing MxA promoter. As to conditions: 30 µM. The class given is functional. For orientation: A reporter such as luciferase makes a cellular process visible.
In assay [7] the target is T4, Tyrosyl-tRNA synthetase, putative (Trypanosoma cruzi (strain CL Brener)) (UniProt Q4DSP6).
T4 sequence (whole entry): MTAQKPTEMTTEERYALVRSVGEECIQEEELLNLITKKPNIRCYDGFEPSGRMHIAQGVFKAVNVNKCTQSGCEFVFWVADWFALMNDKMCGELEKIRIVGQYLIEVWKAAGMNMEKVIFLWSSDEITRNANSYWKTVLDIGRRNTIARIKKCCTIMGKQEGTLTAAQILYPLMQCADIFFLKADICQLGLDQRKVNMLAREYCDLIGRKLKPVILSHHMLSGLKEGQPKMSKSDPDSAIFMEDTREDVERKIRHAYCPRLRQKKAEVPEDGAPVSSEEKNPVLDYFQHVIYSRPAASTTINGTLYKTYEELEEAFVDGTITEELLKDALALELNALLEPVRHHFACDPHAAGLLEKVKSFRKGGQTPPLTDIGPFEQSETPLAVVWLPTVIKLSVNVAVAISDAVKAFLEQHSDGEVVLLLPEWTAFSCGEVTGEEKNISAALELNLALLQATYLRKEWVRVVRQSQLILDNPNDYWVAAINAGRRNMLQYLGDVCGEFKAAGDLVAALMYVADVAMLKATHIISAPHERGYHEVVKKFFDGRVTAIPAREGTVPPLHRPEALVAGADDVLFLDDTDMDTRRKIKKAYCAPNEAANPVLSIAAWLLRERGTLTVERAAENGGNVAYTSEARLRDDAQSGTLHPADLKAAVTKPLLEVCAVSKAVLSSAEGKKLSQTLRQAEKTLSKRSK
Put plainly: Trypanosoma cruzi tyrosyl tRNA synthetase (TcYRS) _High Tyrosine SOP. Note: in the data most compounds retested in dose-response had high values. To be noted: 30 µM. The class given is functional.

In assay [8] the target is T4, Tyrosyl-tRNA synthetase, putative (Trypanosoma cruzi (strain CL Brener)). Put plainly: Trypanosoma cruzi tyrosyl tRNA synthetase (TcYRS) SOP. The class given is functional. As to conditions: 30 µM.
Assay [9] addresses Chromo domain-containing protein 1 (Saccharomyces cerevisiae (strain ATCC 204508 / S288c) (Baker's yeast)) (UniProt P32657). Put plainly: ScCHD-1 Enzyme Inhibition Assay. Note: in the data most compounds retested in dose-response had high values. As to conditions: 30 µM. In kind it is functional.

Each structure is given as a SMILES string. For some of these results: Potency and affinity values are given separately.

The text below walks through data of ChEMBL document CHEMBL3988442, “University of Dundee, Small-Polar-MMV Screening Library” (2021).

Chromo domain-containing protein 1 (Saccharomyces cerevisiae (strain ATCC 204508 / S288c) (Baker's yeast)), sequence (P32657 whole entry, the tested form may be a part): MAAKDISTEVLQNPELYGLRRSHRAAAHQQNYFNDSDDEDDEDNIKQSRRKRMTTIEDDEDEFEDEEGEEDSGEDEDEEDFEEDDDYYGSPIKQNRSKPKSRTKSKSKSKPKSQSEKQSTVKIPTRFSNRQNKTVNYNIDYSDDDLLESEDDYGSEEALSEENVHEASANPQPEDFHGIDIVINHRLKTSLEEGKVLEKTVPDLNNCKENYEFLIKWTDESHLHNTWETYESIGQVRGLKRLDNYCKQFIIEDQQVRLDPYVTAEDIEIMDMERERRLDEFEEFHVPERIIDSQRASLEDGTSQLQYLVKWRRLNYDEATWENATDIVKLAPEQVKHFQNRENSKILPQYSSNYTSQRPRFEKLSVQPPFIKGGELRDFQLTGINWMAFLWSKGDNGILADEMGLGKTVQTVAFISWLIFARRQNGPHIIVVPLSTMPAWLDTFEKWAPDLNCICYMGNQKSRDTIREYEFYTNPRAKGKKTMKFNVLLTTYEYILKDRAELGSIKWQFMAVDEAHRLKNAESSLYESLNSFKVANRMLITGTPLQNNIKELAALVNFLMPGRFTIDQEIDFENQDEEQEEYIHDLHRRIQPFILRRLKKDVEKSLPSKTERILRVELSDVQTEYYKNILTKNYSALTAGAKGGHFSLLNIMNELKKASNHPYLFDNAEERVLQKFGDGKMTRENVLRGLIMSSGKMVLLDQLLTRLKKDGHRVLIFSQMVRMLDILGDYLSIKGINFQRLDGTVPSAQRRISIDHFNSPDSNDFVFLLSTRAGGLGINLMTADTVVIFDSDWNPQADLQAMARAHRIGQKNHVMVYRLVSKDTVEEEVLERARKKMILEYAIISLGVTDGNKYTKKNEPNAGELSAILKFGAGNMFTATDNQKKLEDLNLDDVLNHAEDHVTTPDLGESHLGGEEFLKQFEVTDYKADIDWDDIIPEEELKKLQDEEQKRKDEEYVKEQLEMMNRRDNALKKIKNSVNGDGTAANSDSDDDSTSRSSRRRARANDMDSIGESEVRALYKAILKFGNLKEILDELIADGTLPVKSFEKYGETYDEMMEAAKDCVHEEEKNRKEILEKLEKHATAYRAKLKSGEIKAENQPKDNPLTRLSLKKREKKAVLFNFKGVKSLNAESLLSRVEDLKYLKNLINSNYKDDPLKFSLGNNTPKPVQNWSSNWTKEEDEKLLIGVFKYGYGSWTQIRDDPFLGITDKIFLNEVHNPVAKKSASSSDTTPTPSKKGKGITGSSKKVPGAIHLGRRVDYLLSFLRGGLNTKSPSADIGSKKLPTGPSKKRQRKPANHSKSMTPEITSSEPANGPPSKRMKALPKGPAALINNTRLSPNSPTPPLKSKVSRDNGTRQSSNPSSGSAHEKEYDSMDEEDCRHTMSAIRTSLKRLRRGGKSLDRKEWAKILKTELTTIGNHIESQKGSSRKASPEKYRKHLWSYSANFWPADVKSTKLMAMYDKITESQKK
Sialic acid-binding Ig-like lectin 9 (Homo sapiens), sequence (Q9Y336 whole entry): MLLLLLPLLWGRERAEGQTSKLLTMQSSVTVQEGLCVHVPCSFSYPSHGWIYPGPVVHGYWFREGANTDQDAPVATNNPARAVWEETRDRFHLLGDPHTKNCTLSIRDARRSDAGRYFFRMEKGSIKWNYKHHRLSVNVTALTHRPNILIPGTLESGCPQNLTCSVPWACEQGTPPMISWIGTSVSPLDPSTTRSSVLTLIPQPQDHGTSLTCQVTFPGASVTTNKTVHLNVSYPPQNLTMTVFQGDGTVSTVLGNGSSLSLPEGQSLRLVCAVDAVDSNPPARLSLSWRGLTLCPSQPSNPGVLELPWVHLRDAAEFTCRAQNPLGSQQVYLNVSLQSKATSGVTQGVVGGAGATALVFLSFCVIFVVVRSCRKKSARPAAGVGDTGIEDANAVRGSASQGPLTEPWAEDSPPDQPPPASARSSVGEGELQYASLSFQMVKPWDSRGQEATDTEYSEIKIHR
Protein translocase subunit SecA (Escherichia coli (strain K12)), sequence (P10408 whole entry): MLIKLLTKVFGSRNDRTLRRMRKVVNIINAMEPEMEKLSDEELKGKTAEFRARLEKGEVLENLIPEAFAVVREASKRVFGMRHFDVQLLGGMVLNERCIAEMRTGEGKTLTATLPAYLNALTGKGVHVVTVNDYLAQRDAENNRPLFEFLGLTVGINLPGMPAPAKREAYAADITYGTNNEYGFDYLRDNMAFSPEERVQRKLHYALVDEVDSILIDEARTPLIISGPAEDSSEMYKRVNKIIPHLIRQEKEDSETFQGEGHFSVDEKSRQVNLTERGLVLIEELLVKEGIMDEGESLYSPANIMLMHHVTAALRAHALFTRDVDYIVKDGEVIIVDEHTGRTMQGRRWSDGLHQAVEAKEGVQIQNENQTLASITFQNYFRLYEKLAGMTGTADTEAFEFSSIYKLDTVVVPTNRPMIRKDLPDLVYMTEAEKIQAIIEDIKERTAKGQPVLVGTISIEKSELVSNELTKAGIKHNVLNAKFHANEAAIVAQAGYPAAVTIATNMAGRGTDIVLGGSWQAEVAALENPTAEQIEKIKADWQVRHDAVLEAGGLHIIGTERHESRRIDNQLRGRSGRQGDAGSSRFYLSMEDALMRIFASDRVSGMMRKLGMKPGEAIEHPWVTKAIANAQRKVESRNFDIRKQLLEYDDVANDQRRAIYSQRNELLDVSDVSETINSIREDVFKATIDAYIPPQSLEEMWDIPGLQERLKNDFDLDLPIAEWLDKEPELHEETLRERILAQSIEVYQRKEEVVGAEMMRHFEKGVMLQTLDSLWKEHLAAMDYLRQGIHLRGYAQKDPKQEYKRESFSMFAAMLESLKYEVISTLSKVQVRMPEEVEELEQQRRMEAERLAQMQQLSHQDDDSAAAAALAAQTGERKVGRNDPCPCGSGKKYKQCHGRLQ

Consider `Cc1n[nH]c(C2CN(C(=O)c3cc(Cl)c[nH]3)CCO2)n1` (stereo unspecified), for which the Percent Effect is -1.17% in assay [1]; 2.63% in assay [2]; 11.8% in [3]; -0.307% in [4]; -0.876% in the assay on Trypanosoma cruzi; -3.55% in assay [5]. Further, the Percent Effect is 5.27% in assay [6]; -2.14% in the assay filed under Homo sapiens; 4.25% in assay [7]; 5.2% in [8]; 0.543% in assay [9].
Turning to `CCn1nc(C)c(CNC(=O)c2cn(CCC3CCCCN3)nn2)c1C` (stereo unspecified), the Percent Effect in assay [1] was -5.31%; in assay [2], 2.67%; in assay [3] it was 0.29%; in assay [4] it was 4.73%; in the assay on Trypanosoma cruzi, 1.27%; in assay [5] it was 5.21%. The Percent Effect in [6] is 9.77%; in the assay filed under Homo sapiens, -25.2%; in assay [7], 7.1%; in [8], 16.1%; in [9], -5.55%.
For the compound `O=C(Cc1cccc(F)c1)NCCNCc1ccco1`, the Percent Effect in assay [1] was -9.13%; in assay [2] it was 2.6%; in assay [3], 7.05%; in assay [4], -0.647%; in the assay with Trypanosoma cruzi, -3.37%; in [5] it was -2.13%. Besides, the Percent Effect in assay [6] is 7.09%; in the assay listed under Homo sapiens, 34.8%; in assay [7], 3.88%; in [8], 2.44%; in assay [9] it was -7.92%.
On to `O=C(COC[C@H]1CC[C@H]2[C@H](CCN2c2ncccn2)O1)N1CCCC1`, for which the Percent Effect is -2.35% in assay [1]; 24.7% in assay [2]; -1.6% in assay [3]; 1.45% in assay [4]; 0% in the assay with Trypanosoma cruzi; -1.2% in assay [5]. Moreover, the Percent Effect in [6] was 7.62%; in the assay listed under Homo sapiens, 13.1%; in assay [7], 5.21%; in assay [8], 13.6%; in assay [9], -1.93%.
In the case of `CS(=O)(=O)CCN1CCC2(CCCN(C3CCOCC3)C2=O)C1` (stereo unspecified), the Percent Effect in assay [1] was -4.3%; in [2], 2.74%; in [3], -4.09%; in assay [4], 8.46%; in the assay with Trypanosoma cruzi, 2.98%; in assay [5] it was -2%. Also, the Percent Effect in assay [6] was 3.85%; in the assay filed under Homo sapiens, 13.4%; in [7], 2.08%; in [8], 11.1%; in assay [9] it was -0.555%.
Regarding `Cc1nc2ccnn2c(C)c1CCC(=O)N1CCC(C(N)=O)CC1`, the Percent Effect was -6.89% in assay [1]; 2.63% in assay [2]; 0.295% in [3]; -2.71% in assay [4]; -5.32% in the assay with Trypanosoma cruzi; 2.88% in assay [5]. Moreover, the Percent Effect in assay [6] worked out at 5.5%; in the assay filed under Homo sapiens, 4.03%; in assay [7], 5.42%; in [8], 1.24%; in assay [9], 1.87%.
Turning to `O=C(NCCOc1ccc2c(c1)OCO2)C1CC(=O)N(CC2CC2)C1` (stereo unspecified), the Percent Effect in assay [1] is -2.83%; in assay [2] it was 18.4%; in assay [3], 1.65%; in [4] it was -9.9%; with Trypanosoma cruzi, 6.82%; in assay [5], 0%. In addition, the Percent Effect in [6] is 9.56%; in the assay listed under Homo sapiens it was -20.7%; in assay [7], 6.4%; in assay [8] it was 23.5%; in assay [9], -7.44%.
In the case of `CC(CNC(=O)c1ccc(Cl)cc1I)N1CCCC1` (stereo unspecified), the Percent Effect in assay [1] is -0.489%; in assay [2] it was -2.7%; in assay [3], -6.38%; in [4], -1.77%; with Trypanosoma cruzi, 7.53%; in [5], -2.38%. Further, the Percent Effect in assay [6] was 27.4%; in the assay filed under Homo sapiens it was -7.67%; in [7] it was 6.88%; in [8], 12.2%; in [9], 51.2%.
`Cn1c(Cn2cccn2)nnc1C1CCN(Cc2cccnc2N)CC1`: the Percent Effect in assay [1] was -8.22%; in assay [2], 1.39%; in assay [3], -1.91%; in assay [4], -4.65%; in the assay on Trypanosoma cruzi it was -3.4%; in assay [5] it was 0.883%. The Percent Effect in [6] is 3.86%; in the assay filed under Homo sapiens, 12.7%; in assay [7], -1.05%; in [8], 0%; in [9], 0.423%.
Take `Cc1nn(C)c(N(C)C)c1CNCc1cccc(OCCN(C)C)c1`: the Percent Effect in [1] is -0.484%; in [2] it was 15.8%; in assay [3], -1.72%; in assay [4], 5.4%; with Trypanosoma cruzi it was -8.08%; in [5], -4.98%. Also, the Percent Effect in assay [6] was 14.4%; in the assay listed under Homo sapiens, 23.3%; in [7], -1.47%; in assay [8], 7.32%; in assay [9] it was -6.3%.
For the compound `O=C(c1cc(Cl)c2c(c1)OCO2)N1CCN(c2nccs2)CC1`, the Percent Effect is -3.24% in assay [1]; 11% in [2]; -2.85% in [3]; 1.89% in assay [4]; 2.55% in the assay on Trypanosoma cruzi; 3.18% in assay [5]. In addition, the Percent Effect in assay [6] was 7.45%; in the assay filed under Homo sapiens it was 3.79%; in assay [7], 7.53%; in assay [8], 15%; in assay [9], -3.25%.
